Drawing on paper PMC7862700, “An all-to-all approach to the identification of sequence-specific readers for epigenetic DNA modifications on cytosine”, this text covers binding signal for 1 sequence.

Holding throughout (test): DAPPL (digital affinity profiling via proximity ligation, sequencing); 10 mM Tris-HCl pH 7.5, 50 mM NaCl, 1 mM DTT, 4% glycerol, room temperature, 30 min; GST-TFs on glutathione beads, 16-mer random dsDNA library, 0.1% formaldehyde crosslink after washing; high values mean tight binding
The target of one assay is T1, FEV (Homo sapiens, UniProt Q99581 1-238).
T1 sequence: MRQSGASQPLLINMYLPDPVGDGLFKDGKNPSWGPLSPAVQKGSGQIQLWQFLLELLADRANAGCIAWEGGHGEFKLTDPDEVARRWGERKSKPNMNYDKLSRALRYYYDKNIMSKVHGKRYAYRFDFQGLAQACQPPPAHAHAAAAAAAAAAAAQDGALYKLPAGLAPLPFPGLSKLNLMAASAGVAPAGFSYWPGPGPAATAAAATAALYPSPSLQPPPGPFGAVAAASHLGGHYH
The conditions noted are these: protein: recombinant; tags: N-terminal GST; dsDNA, one strand shown. An outline of the steps:
(§1)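 A tag-only sample was pooled with DNA-barcoded human transcription factors that had been expressed in yeast as GST fusions and captured on glutathione beads. The pools were incubated for 30 min at room temperature with 200 nmole of a random double-stranded 16-mer DNA library in Tris/NaCl/DTT/glycerol buffer, then washed, crosslinked with 0.1% formaldehyde, proximity-ligated (BsaI/T4 ligase, 1 h, 37 °C), PCR-amplified and sequenced on an Illumina NextSeq500. Binding signal is each hexamer's read frequency for a factor divided by its frequency for the tag-only sample.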

The target in another assay is ETV5 (Homo sapiens, UniProt P41161 1-510). The conditions noted are these: protein: recombinant; tags: N-terminal GST; dsDNA, one strand shown. An outline of the steps:
as §1

The target of the next assay is HSF1 (Homo sapiens, UniProt Q00613 1-529). The following applies: protein: recombinant; tags: N-terminal GST; chain copies: 3; dsDNA, one strand shown. An outline of the steps:
as §1

In another assay the target is T2, SPIC (Homo sapiens, UniProt Q8N5J4 1-248).
T2 sequence: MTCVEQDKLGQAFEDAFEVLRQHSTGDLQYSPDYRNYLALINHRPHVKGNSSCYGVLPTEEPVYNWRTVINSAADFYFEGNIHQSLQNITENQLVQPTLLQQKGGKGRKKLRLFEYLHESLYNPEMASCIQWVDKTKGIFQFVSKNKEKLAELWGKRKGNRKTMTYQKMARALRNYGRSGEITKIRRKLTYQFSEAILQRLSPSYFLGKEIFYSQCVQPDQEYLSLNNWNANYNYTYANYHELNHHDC
The conditions noted are these: protein: recombinant; tags: N-terminal GST; dsDNA, one strand shown. In outline: as §1

The target of a further assay is ELF4 (Homo sapiens, UniProt Q99607 1-663). The following applies: protein: recombinant; tags: N-terminal GST; dsDNA, one strand shown. An outline of the steps: as §1
In a further assay the target is T3, ELK4 (Homo sapiens, UniProt P28324-2 1-405).
T3 sequence: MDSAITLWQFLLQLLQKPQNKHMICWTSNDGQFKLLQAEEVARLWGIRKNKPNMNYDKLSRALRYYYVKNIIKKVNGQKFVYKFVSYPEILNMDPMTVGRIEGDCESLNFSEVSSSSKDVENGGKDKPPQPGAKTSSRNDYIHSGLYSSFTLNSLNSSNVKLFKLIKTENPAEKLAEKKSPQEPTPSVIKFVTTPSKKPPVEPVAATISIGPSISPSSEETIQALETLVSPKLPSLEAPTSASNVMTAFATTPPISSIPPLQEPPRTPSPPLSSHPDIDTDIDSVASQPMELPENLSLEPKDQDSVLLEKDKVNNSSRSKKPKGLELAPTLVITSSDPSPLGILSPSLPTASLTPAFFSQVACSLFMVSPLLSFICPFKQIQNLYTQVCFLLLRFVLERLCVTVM
The conditions noted are these: protein: recombinant; tags: N-terminal GST; dsDNA, one strand shown. In outline:
as §1

In a further assay the target is T4, ETV2 (Homo sapiens, UniProt O00321 1-342).
T4 sequence: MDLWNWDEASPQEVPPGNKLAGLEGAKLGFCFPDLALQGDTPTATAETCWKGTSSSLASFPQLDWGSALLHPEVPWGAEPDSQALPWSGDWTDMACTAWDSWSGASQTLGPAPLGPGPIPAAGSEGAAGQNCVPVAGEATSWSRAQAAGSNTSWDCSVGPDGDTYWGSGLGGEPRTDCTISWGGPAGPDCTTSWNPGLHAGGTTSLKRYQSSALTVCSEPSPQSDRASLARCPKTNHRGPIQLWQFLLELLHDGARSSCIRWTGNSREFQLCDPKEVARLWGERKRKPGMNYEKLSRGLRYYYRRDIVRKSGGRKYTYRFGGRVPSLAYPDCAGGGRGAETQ
The conditions noted are these: protein: recombinant; tags: N-terminal GST; dsDNA, one strand shown. In outline:
as §1

The target of another assay is T5, ELF3 (Homo sapiens, UniProt P78545 1-371).
T5 sequence: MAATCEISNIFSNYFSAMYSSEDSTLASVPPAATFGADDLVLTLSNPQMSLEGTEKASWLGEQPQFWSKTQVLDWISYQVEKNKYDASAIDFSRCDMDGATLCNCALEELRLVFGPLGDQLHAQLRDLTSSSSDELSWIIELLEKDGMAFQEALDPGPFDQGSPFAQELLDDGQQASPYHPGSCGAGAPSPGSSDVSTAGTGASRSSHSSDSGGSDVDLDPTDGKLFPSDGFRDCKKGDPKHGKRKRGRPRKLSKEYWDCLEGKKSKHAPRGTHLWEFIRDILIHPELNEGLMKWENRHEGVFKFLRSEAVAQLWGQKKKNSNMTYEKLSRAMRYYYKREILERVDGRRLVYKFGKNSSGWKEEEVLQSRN
The conditions noted are these: protein: recombinant; tags: N-terminal GST; dsDNA, one strand shown. In outline:
as §1

Another assay addresses CRX (Homo sapiens, UniProt O43186 1-299). The following applies: protein: recombinant; tags: N-terminal GST; dsDNA, one strand shown. In outline: as §1
Another assay deals with ETV1 (Homo sapiens, UniProt P50549 1-477). The following applies: protein: recombinant; tags: N-terminal GST; dsDNA, one strand shown. An outline of the steps: as §1
In another assay the target is T6, ERF (Homo sapiens, UniProt P50548 1-548).
T6 sequence: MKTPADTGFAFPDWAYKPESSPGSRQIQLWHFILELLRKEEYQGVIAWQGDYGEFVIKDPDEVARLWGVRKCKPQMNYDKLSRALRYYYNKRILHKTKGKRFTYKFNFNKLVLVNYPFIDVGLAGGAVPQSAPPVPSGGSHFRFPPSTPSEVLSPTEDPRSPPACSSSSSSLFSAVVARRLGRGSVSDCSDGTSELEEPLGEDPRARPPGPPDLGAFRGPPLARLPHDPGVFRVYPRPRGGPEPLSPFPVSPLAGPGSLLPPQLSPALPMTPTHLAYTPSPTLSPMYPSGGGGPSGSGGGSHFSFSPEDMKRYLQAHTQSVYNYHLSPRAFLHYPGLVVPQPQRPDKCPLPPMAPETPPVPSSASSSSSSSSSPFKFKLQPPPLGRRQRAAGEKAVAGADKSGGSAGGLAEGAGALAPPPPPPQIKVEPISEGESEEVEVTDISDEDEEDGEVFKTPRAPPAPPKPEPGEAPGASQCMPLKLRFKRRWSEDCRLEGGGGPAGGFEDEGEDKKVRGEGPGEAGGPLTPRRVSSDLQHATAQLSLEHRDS
The following applies: protein: recombinant; tags: N-terminal GST; dsDNA, one strand shown. An outline of the steps: as §1

A further assay addresses T7, ETV3L (Homo sapiens, UniProt Q6ZN32 1-361).
T7 sequence: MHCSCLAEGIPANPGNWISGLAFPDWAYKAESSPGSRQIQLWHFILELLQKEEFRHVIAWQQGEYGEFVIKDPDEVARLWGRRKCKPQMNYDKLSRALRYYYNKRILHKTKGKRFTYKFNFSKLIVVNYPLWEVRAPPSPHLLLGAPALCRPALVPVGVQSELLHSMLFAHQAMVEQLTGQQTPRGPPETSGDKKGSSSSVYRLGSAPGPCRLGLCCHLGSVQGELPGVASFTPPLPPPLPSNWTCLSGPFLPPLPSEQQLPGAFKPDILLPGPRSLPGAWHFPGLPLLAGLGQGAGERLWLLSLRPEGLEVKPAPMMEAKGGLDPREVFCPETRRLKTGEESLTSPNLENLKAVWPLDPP
The conditions noted are these: protein: recombinant; tags: N-terminal GST; dsDNA, one strand shown. An outline of the steps: as §1

In a further assay the target is T8, ETS2 (Homo sapiens, UniProt P15036 1-469).
T8 sequence: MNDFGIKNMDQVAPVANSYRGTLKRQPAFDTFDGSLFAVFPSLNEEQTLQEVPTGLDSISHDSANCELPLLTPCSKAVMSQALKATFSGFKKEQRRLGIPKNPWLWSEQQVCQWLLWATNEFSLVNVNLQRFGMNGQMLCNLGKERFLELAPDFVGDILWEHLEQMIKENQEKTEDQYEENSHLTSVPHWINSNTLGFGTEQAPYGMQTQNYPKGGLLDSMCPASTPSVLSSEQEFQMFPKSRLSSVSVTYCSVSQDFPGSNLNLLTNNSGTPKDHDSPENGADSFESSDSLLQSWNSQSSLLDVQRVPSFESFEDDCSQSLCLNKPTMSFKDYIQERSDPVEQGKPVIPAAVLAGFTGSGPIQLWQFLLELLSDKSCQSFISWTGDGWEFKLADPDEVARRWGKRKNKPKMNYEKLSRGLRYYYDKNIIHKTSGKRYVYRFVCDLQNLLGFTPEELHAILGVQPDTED
The following applies: protein: recombinant; tags: N-terminal GST; dsDNA, one strand shown. An outline of the steps:
as §1

The target in the next assay is T9, SPDEF (Homo sapiens, UniProt O95238 1-335).
T9 sequence: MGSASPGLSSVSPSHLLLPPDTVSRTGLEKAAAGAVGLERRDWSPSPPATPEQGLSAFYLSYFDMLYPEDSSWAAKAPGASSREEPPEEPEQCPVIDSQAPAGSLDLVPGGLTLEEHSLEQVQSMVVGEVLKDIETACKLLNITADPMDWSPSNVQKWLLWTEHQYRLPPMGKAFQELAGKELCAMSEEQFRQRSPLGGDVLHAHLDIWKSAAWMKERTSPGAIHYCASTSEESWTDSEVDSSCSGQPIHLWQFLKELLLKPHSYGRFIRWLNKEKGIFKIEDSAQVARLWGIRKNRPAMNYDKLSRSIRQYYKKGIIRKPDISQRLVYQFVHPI
The conditions noted are these: protein: recombinant; tags: N-terminal GST; dsDNA, one strand shown. An outline of the steps: as §1

The target of the next assay is T10, ETV7 (Homo sapiens, UniProt Q9Y603 1-341).
T10 sequence: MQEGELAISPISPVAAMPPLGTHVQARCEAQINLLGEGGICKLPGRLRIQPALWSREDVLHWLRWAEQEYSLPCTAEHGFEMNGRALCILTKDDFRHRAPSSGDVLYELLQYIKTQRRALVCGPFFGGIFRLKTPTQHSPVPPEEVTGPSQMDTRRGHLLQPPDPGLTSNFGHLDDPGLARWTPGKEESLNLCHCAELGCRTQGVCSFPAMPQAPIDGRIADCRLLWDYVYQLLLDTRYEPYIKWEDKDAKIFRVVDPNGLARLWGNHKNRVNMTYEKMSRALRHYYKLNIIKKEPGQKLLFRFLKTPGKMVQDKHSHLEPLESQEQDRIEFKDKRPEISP
The following applies: protein: recombinant; tags: N-terminal GST; dsDNA, one strand shown. In outline: as §1

The next assay deals with T11, ELF5 (Homo sapiens, UniProt Q9UKW6-2 1-255).
T11 sequence: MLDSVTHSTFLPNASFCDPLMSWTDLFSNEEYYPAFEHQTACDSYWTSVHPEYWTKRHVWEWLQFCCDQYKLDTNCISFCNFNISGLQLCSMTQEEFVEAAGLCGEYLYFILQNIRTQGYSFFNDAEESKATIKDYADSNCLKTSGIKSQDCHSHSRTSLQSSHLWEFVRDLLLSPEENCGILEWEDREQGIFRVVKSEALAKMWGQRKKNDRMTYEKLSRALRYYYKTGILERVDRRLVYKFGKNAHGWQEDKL
The following applies: protein: recombinant; tags: N-terminal GST; dsDNA, one strand shown. In outline:
as §1

In another assay the target is T12, ETV3 (Homo sapiens, UniProt P41162-2 1-143).
T12 sequence: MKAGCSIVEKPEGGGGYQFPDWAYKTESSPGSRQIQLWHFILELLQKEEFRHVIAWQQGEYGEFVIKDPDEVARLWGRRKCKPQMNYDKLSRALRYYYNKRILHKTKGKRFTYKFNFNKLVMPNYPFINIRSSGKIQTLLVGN
The conditions noted are these: protein: recombinant; tags: N-terminal GST; dsDNA, one strand shown. In outline:
as §1

A further assay concerns the target ETV6 (Homo sapiens, UniProt P41212 1-452). The conditions noted are these: protein: recombinant; tags: N-terminal GST; dsDNA, one strand shown. An outline of the steps: as §1

HSF1, sequence (Q00613 whole entry): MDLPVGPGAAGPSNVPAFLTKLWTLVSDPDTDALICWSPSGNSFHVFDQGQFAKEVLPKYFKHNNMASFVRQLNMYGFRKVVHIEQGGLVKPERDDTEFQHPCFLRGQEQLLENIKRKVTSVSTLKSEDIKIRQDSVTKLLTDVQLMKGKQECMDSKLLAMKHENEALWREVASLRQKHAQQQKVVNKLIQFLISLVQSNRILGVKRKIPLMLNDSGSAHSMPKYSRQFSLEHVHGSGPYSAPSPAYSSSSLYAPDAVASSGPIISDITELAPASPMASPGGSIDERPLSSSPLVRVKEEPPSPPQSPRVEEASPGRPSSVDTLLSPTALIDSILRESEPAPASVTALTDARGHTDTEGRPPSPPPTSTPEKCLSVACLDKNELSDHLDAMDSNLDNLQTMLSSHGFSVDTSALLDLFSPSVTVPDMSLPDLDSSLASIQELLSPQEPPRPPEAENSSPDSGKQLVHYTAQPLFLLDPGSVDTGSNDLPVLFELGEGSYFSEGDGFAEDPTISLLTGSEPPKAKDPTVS
ETV5, sequence (P41161 whole entry): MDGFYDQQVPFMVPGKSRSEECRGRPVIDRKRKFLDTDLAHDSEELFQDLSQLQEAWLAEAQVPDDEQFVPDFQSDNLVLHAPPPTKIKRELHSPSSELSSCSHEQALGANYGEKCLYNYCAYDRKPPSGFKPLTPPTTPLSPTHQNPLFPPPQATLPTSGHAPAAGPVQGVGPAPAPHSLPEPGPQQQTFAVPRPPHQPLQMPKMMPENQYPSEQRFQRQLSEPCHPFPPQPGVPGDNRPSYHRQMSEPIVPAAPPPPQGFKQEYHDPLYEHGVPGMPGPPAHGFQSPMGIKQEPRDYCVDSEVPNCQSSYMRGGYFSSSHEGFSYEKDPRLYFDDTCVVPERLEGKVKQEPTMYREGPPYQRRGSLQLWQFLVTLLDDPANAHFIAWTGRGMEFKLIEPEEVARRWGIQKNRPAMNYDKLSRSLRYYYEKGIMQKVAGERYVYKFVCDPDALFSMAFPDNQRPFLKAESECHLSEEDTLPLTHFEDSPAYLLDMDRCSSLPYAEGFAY
ETV1, sequence (P50549 whole entry): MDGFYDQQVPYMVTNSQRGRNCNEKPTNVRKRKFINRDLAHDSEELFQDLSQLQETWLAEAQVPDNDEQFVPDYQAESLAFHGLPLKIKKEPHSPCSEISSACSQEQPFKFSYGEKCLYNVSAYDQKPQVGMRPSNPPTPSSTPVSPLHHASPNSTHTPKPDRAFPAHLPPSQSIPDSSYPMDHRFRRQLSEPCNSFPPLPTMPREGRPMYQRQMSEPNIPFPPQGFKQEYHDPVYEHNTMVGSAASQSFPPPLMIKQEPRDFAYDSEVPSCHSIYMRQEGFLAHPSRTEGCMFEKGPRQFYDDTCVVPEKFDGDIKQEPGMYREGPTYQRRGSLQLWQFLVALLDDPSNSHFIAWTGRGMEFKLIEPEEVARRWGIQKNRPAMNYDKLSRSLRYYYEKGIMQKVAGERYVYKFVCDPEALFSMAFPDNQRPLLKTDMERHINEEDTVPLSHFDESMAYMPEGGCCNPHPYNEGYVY
ETV6, sequence (P41212 whole entry): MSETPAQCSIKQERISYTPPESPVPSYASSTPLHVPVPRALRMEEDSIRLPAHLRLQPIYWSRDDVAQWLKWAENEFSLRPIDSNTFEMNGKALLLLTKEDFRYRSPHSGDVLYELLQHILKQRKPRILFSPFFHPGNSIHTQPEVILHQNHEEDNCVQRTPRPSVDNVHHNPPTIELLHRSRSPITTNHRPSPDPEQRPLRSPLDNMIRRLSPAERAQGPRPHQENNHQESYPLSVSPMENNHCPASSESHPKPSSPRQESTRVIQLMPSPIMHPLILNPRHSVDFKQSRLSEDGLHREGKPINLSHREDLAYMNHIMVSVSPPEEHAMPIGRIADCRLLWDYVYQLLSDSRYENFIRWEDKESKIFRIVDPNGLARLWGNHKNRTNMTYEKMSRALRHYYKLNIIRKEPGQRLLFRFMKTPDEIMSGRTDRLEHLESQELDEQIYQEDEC
ELF4, sequence (Q99607 whole entry): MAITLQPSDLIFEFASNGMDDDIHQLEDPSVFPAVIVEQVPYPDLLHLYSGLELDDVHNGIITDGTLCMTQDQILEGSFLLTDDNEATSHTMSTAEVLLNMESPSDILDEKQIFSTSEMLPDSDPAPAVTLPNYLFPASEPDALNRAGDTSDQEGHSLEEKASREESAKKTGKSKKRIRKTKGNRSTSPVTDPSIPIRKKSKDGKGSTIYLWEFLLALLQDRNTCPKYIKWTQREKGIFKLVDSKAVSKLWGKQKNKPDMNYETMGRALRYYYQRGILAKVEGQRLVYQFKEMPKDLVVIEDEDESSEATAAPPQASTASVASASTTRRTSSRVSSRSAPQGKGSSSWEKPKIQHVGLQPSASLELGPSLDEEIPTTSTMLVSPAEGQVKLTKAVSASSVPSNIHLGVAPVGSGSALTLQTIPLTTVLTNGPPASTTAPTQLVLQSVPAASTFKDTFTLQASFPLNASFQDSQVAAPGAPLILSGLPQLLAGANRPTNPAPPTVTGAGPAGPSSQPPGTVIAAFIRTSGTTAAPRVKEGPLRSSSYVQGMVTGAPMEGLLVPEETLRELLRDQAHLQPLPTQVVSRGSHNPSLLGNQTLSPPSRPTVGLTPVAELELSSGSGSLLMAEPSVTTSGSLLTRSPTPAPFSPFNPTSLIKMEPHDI
CRX, sequence (O43186 whole entry): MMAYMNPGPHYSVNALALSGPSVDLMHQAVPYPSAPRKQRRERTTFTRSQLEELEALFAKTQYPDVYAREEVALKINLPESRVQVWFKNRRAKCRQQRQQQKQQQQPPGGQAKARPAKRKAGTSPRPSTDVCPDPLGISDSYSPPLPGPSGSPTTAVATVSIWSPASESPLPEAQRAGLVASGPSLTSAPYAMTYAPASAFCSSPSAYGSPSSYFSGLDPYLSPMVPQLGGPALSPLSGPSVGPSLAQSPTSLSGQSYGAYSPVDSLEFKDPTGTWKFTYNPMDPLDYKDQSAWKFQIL

As to CCAATA, the binding signal in the assay with FEV is 1.19 fold enrichment (6-mer frequency, TF over GST control); with ETV5, 1.29 fold enrichment (6-mer frequency, TF over GST control); with HSF1, 1.12 fold enrichment (6-mer frequency, TF over GST control); with SPIC, 1.18 fold enrichment (6-mer frequency, TF over GST control); with ELF4 it was 1.29 fold enrichment (6-mer frequency, TF over GST control); with ELK4, 1.23 fold enrichment (6-mer frequency, TF over GST control). Besides, the binding signal with ETV2 was 1.09 fold enrichment (6-mer frequency, TF over GST control); with ELF3 it was 1.25 fold enrichment (6-mer frequency, TF over GST control); with CRX it was 1.22 fold enrichment (6-mer frequency, TF over GST control); with ETV1, 1.21 fold enrichment (6-mer frequency, TF over GST control); with ERF, 1.34 fold enrichment (6-mer frequency, TF over GST control); with ETV3L, 1.21 fold enrichment (6-mer frequency, TF over GST control). Besides, the binding signal with ETS2 is 1.28 fold enrichment (6-mer frequency, TF over GST control); with SPDEF, 1.24 fold enrichment (6-mer frequency, TF over GST control); with ETV7, 1.14 fold enrichment (6-mer frequency, TF over GST control); in the assay with ELF5, 1.13 fold enrichment (6-mer frequency, TF over GST control); with ETV3, 1.19 fold enrichment (6-mer frequency, TF over GST control); in the assay with ETV6, 1.23 fold enrichment (6-mer frequency, TF over GST control).
